# Results taken from PubChem BioAssay (Tox21).
# A number with no mark means an inactive call. Results filed as inconclusive are left out. A call without a number means that no potency is given here. The source made the active and inactive calls. Calls come from the whole dose curve; as a rule, active = well fitted curve in the direction sought with a large enough effect in the repeat runs; inconclusive = weak or mixed curves; inactive = no such curve, though single readings can be large; an effect the other way counts as inactive or inconclusive.
# Key:
# [1] = A CellTox Green Cytotoxicity Assay to monitor cytotoxicity in HepG2 cells - 16 hour (AID 1224876); note: nearly all actives have a fitted effect of over 45% in size; note: potency is the fitted concentration of half-maximal effect
# Method in brief: (§1)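 Real-time, homogeneous cytotoxicity readout: dead-cell DNA staining by CellTox Green in HepG2 monolayers, fluorescence measured at timed intervals up to 40 h of continuous compound exposure.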
# [2] = A CellTox Green Cytotoxicity Assay to monitor cytotoxicity in HepG2 cells - 24 hour (AID 1224878); note: nearly all actives have a fitted effect of over 45% in size; note: potency is the fitted concentration of half-maximal effect
# Method in brief: as §1
# [3] = A CellTox Green Cytotoxicity Assay to monitor cytotoxicity in HepG2 cells - 40 hour (AID 1224879); note: nearly all actives have a fitted effect of over 40% in size; note: potency is the fitted concentration of half-maximal effect
# Method in brief: as §1
# [4] = qHTS RealTime-Glo MT Cell Viability Assay in HEK293 cells - 0 hour (AID 1224880); note: top concentration of the series differs between compounds; nearly all actives have a fitted effect of over 45% in size
# Method in brief: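 Nonlytic bioluminescent viability monitoring. HEK293 at 600 cells/well with reagent; 5 h settle; compound transfer by pintool; plates held at 37 C and read at set time points.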
# [5] = A CellTox Green Cytotoxicity Assay to monitor cytotoxicity in HEK293 cells - 32 hour (AID 1224881); note: nearly all actives have a fitted effect of over 40% in size; note: potency is the fitted concentration of half-maximal effect
# Method in brief: (§2)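 Cytotoxicity was tracked continuously in HEK293 cells by a DNA-binding dye excluded from viable cells. Compounds were transferred in DMSO 5 h after seeding; fluorescence was recorded at intervals up to 40 h.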
# [6] = A CellTox Green Cytotoxicity Assay to monitor cytotoxicity in HepG2 cells - 0 hour (AID 1224882); note: nearly all actives have a fitted effect of over 35% in size; note: potency is the fitted concentration of half-maximal effect
# Method in brief: as §1
# [7] = A CellTox Green Cytotoxicity Assay to monitor cytotoxicity in HEK293 cells - 8 hour (AID 1224884); note: nearly all actives have a fitted effect of over 35% in size; note: potency is the fitted concentration of half-maximal effect
# Method in brief: as §2
# [8] = qHTS RealTime-Glo MT Cell Viability Assay in HepG2 cells - 16 hour (AID 1224885); note: nearly all actives have a fitted effect of over 50% in size; note: potency is the fitted concentration of half-maximal effect
# Method in brief: (§3)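 Compound treatment began 5 h after plating HepG2 cells (600/well) with NanoLuc luciferase and prosubstrate. Plates stayed at 37 C for 40 h; luminescence was captured at six time points, 0 h through 40 h.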
# [9] = A CellTox Green Cytotoxicity Assay to monitor cytotoxicity in HepG2 cells - 32 hour (AID 1224883); note: nearly all actives have a fitted effect of over 50% in size; note: potency is the fitted concentration of half-maximal effect
# Method in brief: as §1
# [10] = qHTS RealTime-Glo MT Cell Viability Assay in HepG2 cells - 32 hour (AID 1224877); note: nearly all actives have a fitted effect of over 55% in size; note: potency is the fitted concentration of half-maximal effect
# Method in brief: as §3
smiles,measurement,setting,value
Cc1ccc2sc3cccc(C)c3c2c1,Potency,[1],inactive
same,Potency,[2],inactive
same,Potency,[3],inactive
same,Potency,[4],inactive
same,Potency,[5],inactive
same,Potency,[6],inactive
same,Potency,[7],inactive
CC1=CC[C@@H](C(C)(C)O)CC1,Potency,[1],inactive
same,Potency,[2],inactive
same,Potency,[3],inactive
same,Potency,[4],inactive
same,Potency,[5],inactive
same,Potency,[6],inactive
same,Potency,[7],inactive
same,Potency,[8],inactive
CC(C)c1ccc2sc3ccccc3c(=O)c2c1,Potency,[1],inactive
same,Potency,[2],inactive
same,Potency,[3],19.5 µM (active)
same,Potency,[4],inactive
same,Potency,[5],inactive
same,Potency,[6],inactive
same,Potency,[9],inactive
same,Potency,[7],inactive
same,Potency,[8],inactive
CCCCCN=C(N)N/N=C/c1c[nH]c2ccc(OC)cc12,Potency,[1],6.74 µM (active)
same,Potency,[10],5.35 µM (active)
same,Potency,[2],5.35 µM (active)
same,Potency,[3],5.35 µM (active)
same,Potency,[5],6.01 µM (active)
same,Potency,[6],inactive
same,Potency,[9],6.01 µM (active)
same,Potency,[7],15.1 µM (active)
same,Potency,[8],7.56 µM (active)
CC(C)C(=O)C(C)C,Potency,[1],inactive
same,Potency,[2],inactive
same,Potency,[3],inactive
same,Potency,[4],inactive
same,Potency,[5],inactive
same,Potency,[6],inactive
same,Potency,[9],inactive
same,Potency,[7],inactive
same,Potency,[8],inactive
O=C1CCC(=O)N1,Potency,[1],inactive
same,Potency,[10],inactive
same,Potency,[2],inactive
same,Potency,[3],inactive
same,Potency,[5],inactive
same,Potency,[6],inactive
same,Potency,[9],inactive
same,Potency,[7],inactive
CCCCCCCC/C=C\CCCCCCCC(=O)N(CCO)CCO,Potency,[1],inactive
same,Potency,[10],inactive
same,Potency,[4],inactive
same,Potency,[6],inactive
same,Potency,[7],inactive
same,Potency,[8],inactive
O=C1CCC/C=C\CCCCCCCCCC1,Potency,[1],inactive
same,Potency,[10],inactive
same,Potency,[4],inactive
same,Potency,[6],inactive
same,Potency,[7],inactive
same,Potency,[8],inactive
Cn1c(=O)[nH]c2ncn(C)c2c1=O,Potency,[1],inactive
same,Potency,[2],inactive
same,Potency,[3],inactive
same,Potency,[4],inactive
same,Potency,[5],inactive
same,Potency,[9],inactive
same,Potency,[7],inactive
same,Potency,[8],inactive
COc1cccc(-c2ccc(/C=C\CN3CCCCCC3)cc2Cl)c1,Potency,[1],43.4 µM (active)
same,Potency,[10],48.7 µM (active)
same,Potency,[2],43.4 µM (active)
same,Potency,[3],38.7 µM (active)
same,Potency,[5],43.4 µM (active)
same,Potency,[6],inactive
same,Potency,[9],38.7 µM (active)
same,Potency,[8],43.4 µM (active)
CCN(CC)c1ccc(C=O)cc1,Potency,[1],inactive
same,Potency,[10],inactive
same,Potency,[2],inactive
same,Potency,[3],inactive
same,Potency,[5],inactive
same,Potency,[9],inactive
same,Potency,[7],inactive
same,Potency,[8],inactive
Cc1ccc(C2OC[C@@H]3OC(c4ccc(C)cc4)O[C@H]([C@H](O)CO)[C@@H]3O2)cc1 (stereo not given in full),Potency,[1],inactive
same,Potency,[10],inactive
same,Potency,[2],inactive
same,Potency,[3],inactive
same,Potency,[6],inactive
same,Potency,[9],inactive
same,Potency,[7],inactive
same,Potency,[8],inactive
COc1cc(C(C)C)ccc1C,cytotoxicity increase,[1],-12.9% [at 15.8 µM]
same,cytotoxicity,[2],-14.9% [at 15.8 µM]
same,cytotoxicity increase,[3],-18.2% [at 15.8 µM]
same,"activity change, negative = cytotoxicity",[4],6.56% [at 15.8 µM]
same,cytotoxicity increase,[5],-4.81% [at 15.8 µM]
same,cytotoxicity,[6],-8.39% [at 15.8 µM]
same,cytotoxicity increase,[9],-14.3% [at 15.8 µM]
same,cytotoxicity increase,[7],-0.16% [at 15.8 µM]
same,"activity change, negative = cytotoxic",[8],-0.349% [at 15.8 µM]
CCOC(=O)C1=NN(c2ccc(Cl)cc2Cl)C(C)(C(=O)OCC)C1 (stereo not given),Potency,[1],inactive
same,Potency,[2],inactive
same,Potency,[3],inactive
same,Potency,[4],inactive
same,Potency,[5],inactive
same,Potency,[6],inactive
same,Potency,[9],inactive
same,Potency,[7],inactive
same,Potency,[8],inactive
CN(C/C=C/c1ccccc1)Cc1cccc2ccccc12,Potency,[1],23.9 µM (active)
same,Potency,[2],23.9 µM (active)
same,Potency,[3],21.3 µM (active)
same,Potency,[4],inactive
same,Potency,[5],19 µM (active)
same,Potency,[6],19 µM (active)
same,Potency,[7],19 µM (active)
[Cl][Dy]([Cl])[Cl],Potency,[1],inactive
same,Potency,[2],inactive
same,Potency,[3],inactive
same,Potency,[4],inactive
same,Potency,[5],inactive
same,Potency,[9],inactive
same,Potency,[8],inactive
CCOC(=O)OC(=O)OCC,Potency,[1],inactive
same,Potency,[10],inactive
same,Potency,[2],inactive
same,Potency,[3],inactive
same,Potency,[5],inactive
same,Potency,[9],inactive
same,Potency,[7],inactive
same,Potency,[8],inactive
CCC1(C)C(=O)N(Cl)C(=O)N1Cl (stereo not given),Potency,[1],inactive
same,Potency,[2],inactive
same,Potency,[3],inactive
same,Potency,[4],inactive
same,Potency,[5],inactive
same,Potency,[6],inactive
same,Potency,[9],inactive
same,Potency,[7],inactive
same,Potency,[8],inactive
C=C(C)C1CCC(C)CC1O (stereo not given),Potency,[1],inactive
same,Potency,[2],inactive
same,Potency,[3],inactive
same,Potency,[4],inactive
same,Potency,[5],inactive
same,Potency,[6],inactive
same,Potency,[9],inactive
same,Potency,[7],inactive
same,Potency,[8],inactive
CCN(CC)c1ccc(C=O)c(O)c1,Potency,[1],inactive
same,Potency,[2],inactive
same,Potency,[3],inactive
same,Potency,[4],inactive
same,Potency,[5],inactive
same,Potency,[9],inactive
same,Potency,[7],inactive
same,Potency,[8],inactive
CC(O)(c1ccc(Cl)cc1)c1ccc(Cl)cc1,Potency,[1],49 µM (active)
same,Potency,[2],49 µM (active)
same,Potency,[3],49 µM (active)
same,Potency,[4],inactive
same,Potency,[5],49 µM (active)
same,Potency,[9],49 µM (active)
C/C=C/C(=O)C1=C(C)C=CCC1(C)C,Potency,[1],inactive
same,Potency,[2],inactive
same,Potency,[3],inactive
same,Potency,[4],inactive
same,Potency,[5],inactive
same,Potency,[7],inactive
same,Potency,[8],inactive
O=c1cc[nH]cc1,Potency,[1],inactive
same,Potency,[2],inactive
same,Potency,[3],inactive
same,Potency,[4],inactive
same,Potency,[5],inactive
same,Potency,[6],inactive
same,Potency,[9],inactive
same,Potency,[7],inactive
same,Potency,[8],inactive
O=C1OC2(c3ccccc31)c1ccc(O)c(Br)c1Oc1c2ccc(O)c1Br,Potency,[10],inactive
CC(=O)CC(N)=O,Potency,[10],inactive
same,Potency,[2],inactive
same,Potency,[3],inactive
same,Potency,[4],inactive
same,Potency,[5],inactive
same,Potency,[6],inactive
same,Potency,[9],inactive
same,Potency,[7],inactive
same,Potency,[8],inactive
O=C1OC(O)C(C(Cl)Cl)=C1Cl (stereo not given),Potency,[1],inactive
same,Potency,[3],35.7 µM (active)
same,Potency,[4],inactive
same,Potency,[5],inactive
same,Potency,[6],inactive
same,Potency,[9],45 µM (active)
same,Potency,[7],inactive
Clc1nc(C(Cl)(Cl)Cl)c(Cl)c(Cl)c1Cl,Potency,[1],inactive
same,Potency,[2],43.6 µM (active)
same,Potency,[3],43.6 µM (active)
same,Potency,[4],inactive
same,Potency,[6],inactive
same,Potency,[9],43.6 µM (active)
CN1CCN(CCCN2c3ccccc3Sc3ccc(C(F)(F)F)cc32)CC1,Potency,[1],23.9 µM (active)
same,Potency,[2],21.3 µM (active)
same,Potency,[3],23.9 µM (active)
same,Potency,[5],23.9 µM (active)
same,Potency,[6],inactive
same,Potency,[9],21.3 µM (active)
same,Potency,[7],23.9 µM (active)
c1ccc2cc3c4ccccc4c4ccccc4c3cc2c1,Potency,[1],inactive
same,Potency,[3],13.9 µM (active)
same,Potency,[4],inactive
same,Potency,[9],13.9 µM (active)
same,Potency,[7],inactive
same,Potency,[8],inactive
Cc1cc(F)ccc1-c1cc(N2CC[C@@H](O)[C@H]2CO)ncc1N(C)C(=O)C(C)(C)c1cc(C(F)(F)F)cc(C(F)(F)F)c1,Potency,[1],43 µM (active)
same,Potency,[2],38.3 µM (active)
same,Potency,[3],43 µM (active)
same,Potency,[6],inactive
same,Potency,[9],43 µM (active)
same,Potency,[7],inactive
same,Potency,[8],38.3 µM (active)
